From PubChem
Lamin A splicing – changes lamin A minigene splicing in HeLa cells; HeLa LMNA splicing GFP/RFP minigene ratio, 48 h; Potency, µM (doses to about 46.1 µM), for the others: at the highest dose ratio change, negative = inhibition, actives largely listed as inhibitors; hit rate 0.01% among 200,000; AID 1487; active means well fitted inhibition curve with a large enough effect in the signal ratio, with a control signal flat, not every such curve was filed as active; inconclusive means small, poorly fitted or top-dose-only effect, or effect the other way, or a change in a side signal; the % refers to the signal ratio; further: on the % scale 0 is the no-effect control and ±100 the full control effect
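S3 HeLa stable clones carrying a lamin A-EGFP splicing minigene plus DsRed2 were seeded at 600 cells/well in Opti-MEM with 2% FBS, pin-dosed and incubated 48 h at 37°C. Acumen cytometry (488 nm) gave the GFP/RFP total-intensity ratio.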
HPGD block – inhibitors of human 15-hydroxyprostaglandin dehydrogenase (HPGD); P15428; purified HPGD, NADH fluorescence kinetic, PGE2 substrate; Potency, µM, without a hit: at the top dose activity change, negative = inhibition, usual class: inhibitors; hit rate 4.3% among 150,000; further: on the % scale 0 is the no-effect control and ±100 the full control effect
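20 nM HPGD preincubated 15 min at room temperature with compound in 50 mM Tris-HCl pH 8, 0.01% Tween 20. Started with 1 mM NAD+ and 30 uM prostaglandin E2; NADH fluorescence (360/450 nm) read 5 times over 30-s intervals, last minus first.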
ALDH1A1 inh – inhibitors of human aldehyde dehydrogenase 1A1; Purified ALDH1A1, NADH fluorescence, propionaldehyde substrate; hit rate 7.3% among 220,000; P00352; Potency, µM (highest dose often 75.3 µM), inactives show top-dose activity, negative = inhibition, usual class: inhibitors; AID 1030;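 further: plate controls were no enzyme wells and a reference inhibitor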
Target sequence (P00352 whole entry, looked up): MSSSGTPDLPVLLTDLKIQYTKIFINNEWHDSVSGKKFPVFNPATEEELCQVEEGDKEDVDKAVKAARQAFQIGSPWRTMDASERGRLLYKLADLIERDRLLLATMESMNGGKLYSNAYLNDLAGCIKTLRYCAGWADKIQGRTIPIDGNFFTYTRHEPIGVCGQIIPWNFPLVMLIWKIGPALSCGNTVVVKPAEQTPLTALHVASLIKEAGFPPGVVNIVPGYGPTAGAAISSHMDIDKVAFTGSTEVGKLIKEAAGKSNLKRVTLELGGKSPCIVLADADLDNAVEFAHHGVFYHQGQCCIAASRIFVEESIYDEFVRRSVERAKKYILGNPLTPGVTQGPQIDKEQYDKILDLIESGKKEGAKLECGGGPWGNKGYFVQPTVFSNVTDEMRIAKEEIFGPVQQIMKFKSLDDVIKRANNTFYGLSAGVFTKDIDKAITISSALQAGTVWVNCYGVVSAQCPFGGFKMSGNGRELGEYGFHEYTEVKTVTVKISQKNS
HttQ103 aggreg – inhibitors of mutant huntingtin aggregate formation in PC12 cells. PC12 HttQ103-GFP aggregates, Acumen cytometry, 40 h. Potency, µM (titrated, usually from 46.1 µM), for inactives: top-dose activity change, negative = inhibition, hits mostly inhibitors. hit rate 1.1% among 220,000; active means well fitted curve in the direction sought with a large enough effect; inconclusive means small, poorly fitted or top-dose-only effect, or another doubt; inactive means no such curve, though single readings can be large; an effect the other way counts as inactive or inconclusive; further: on the % scale 0 is the no-effect control and ±100 the full control effect; nearly all actives have a fitted effect of over 60% in size
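PC12/HTTQ103-GFP, ecdysone-inducible; teb 100 nM; cpd qHTS titration; GFP aggregates read on laser cytometer, Ex 488/Em 500-530 nm.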
HTT ATP protect – Huntington cell model cytoprotection by ATP luminescence. Potency, µM (titrated, usually from 56.4 µM), without a hit: cytoprotection (ATP increase), hits mostly activators. PC12 HTT-Q103 induced, cytoprotection, ATP luminescence, 40 h. hit rate 0.14% among 230,000; active means well fitted curve in the direction sought with a large enough effect; inconclusive means small, poorly fitted or top-dose-only effect, or another doubt; inactive means no such curve, though single readings can be large; an effect the other way counts as inactive or inconclusive; further: % of control where 0% means no effect; nearly all actives have a fitted effect of over 45% in size
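Readout: ATPlite luminescence (ATP level). Model: stable PC12, inducible Htt exon1 Q103-GFP. Inducer: tebufenozide, 100 nM final. Compounds: dose series. No G418 in medium.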
Numbers without * were called inactive; ? = inconclusive; · = no result given; [ ] = remark or other dose. This is a sample that favours compounds with a hit; in the whole collection about 8.8% have one here. Unless noted, the call rests on the fitted dose curve; in most records, active means well fitted inhibition curve with a large enough effect (not every such curve was filed as active); inconclusive means small, poorly fitted or top-dose-only effect, or another doubt; inactive means no such curve, though single readings can be large or run the other way. Potency means the concentration at half of the fitted maximal effect.

SMILES | Lamin A splicing | HPGD block | ALDH1A1 inh | HttQ103 aggreg | HTT ATP protect
OB(O)c1cc2ccccc2s1 | · | -10% | 5% | · | -54%
Cc1ccc(NC(=O)CSCc2ccco2)cc1 | -11%[46 µM] | · | 22µM* | 2% | ·
CCOc1cccc2cc(-c3nc4sc5c(c4c(=O)[nH]3)CCC(C)C5)c(=O)oc12 (stereo unspecified) | 8%[46 µM] | · | · | · | ·
CC(=O)n1cc(C(C[N+](=O)[O-])SCCN)c2ccccc21 (stereo unspecified) | 77% | 25µM* | 4% | ? | -44%
COCCCNC(=S)NNC(=S)Nc1ccc(F)cc1F | 1% | ? | 7.9µM* | 2%[9.22 µM] | -4%
COc1cccc(/C=C/c2nc3c(cnn3-c3ccccc3)c(=O)[nH]2)c1 | ? | · | ? | 12% | -15%
S=c1[nH]nc(-c2cc(-c3ccccc3)n[nH]2)n1/N=C/c1ccc(Br)s1 | · | · | 16% | 1%[9.22 µM] | 21%[10 µM]
O=C(COC(=O)c1c(Cl)ccc(Cl)c1Cl)NC(=O)NCc1ccccc1 | -4% | -19% | 4% | -13% | -3%[10 µM]
N#CCCn1cnc2c1NC=NC2Cl (stereo unspecified) | · | -5% | -4% | · | 13%
Cc1ccc(C2CCN(C(=O)Nc3ccc(C)c(C)c3)C2)cc1 (stereo unspecified) | 13%[46 µM] | · | · | · | ·
Cc1cc(SCC(=O)N2CCCC2)nc2ccccc12 | ? | 13µM* | -27% | -12% | -13%[10 µM]
CCn1c(SCC(=O)Nc2sc3c(c2C(N)=O)CCC(C)C3)nnc1-c1ccco1 (stereo unspecified) | -14% | ? | 22µM* | -14% | -13%
CCCN1C(=O)/C(=C/c2ccc(C)o2)SC1=Nc1ccc(OCC)cc1 | 0% | -11% | 7.9µM* | 28% | 1%
Cc1nc2ccc(S(=O)(=O)N(CC(=O)Nc3ccc(Cl)cc3)Cc3ccccc3)cc2s1 | -4%[46 µM] | · | · | · | ·
CC(C)CO/N=C1/C[C@@H](O)[C@@H](O)[C@@H]2[C@@H]3C(=O)N(C(C)(C)C)C(=O)[C@H]3CC[C@H]12 | · | · | 8%[13.5 µM] | · | -1%[10 µM]
COc1cc(CNC(=O)c2cnc(SC)nc2-c2ccccc2)cc(OC)c1OC | -6%[46 µM] | · | · | · | ·
CCOC(=O)C[C@@H](C(=O)OCC)[C@@H]1CCCCC1=O | · | · | 0%[13.5 µM] | · | 1%[10 µM]
COc1ccc2c(CC(=O)NC3CCCc4ccccc43)coc2c1 (stereo unspecified) | -13% | · | ? | 6% | -5%[10 µM]
COCCCN=C1NN=C(c2cc(C)n(Cc3ccccc3Cl)c2C)CS1 | · | · | 25µM* | -29% | -13%[10 µM]
C/C(=C\CNc1ncnc2c1ncn2[C@@H]1O[C@@H](CO)[C@@H](O)[C@H]1O)CO | · | · | · | · | -31%
O=C(c1ccco1)N1CCN(c2nc(C(F)(F)F)nc3c2nnn3Cc2ccccc2)CC1 | ? | ? | 14µM* | ? | 35%[10 µM]
O=C(Nc1cccc(C(=O)OCc2cc(=O)n3c4c(sc3n2)CCCC4)c1)c1ccccc1 | -21%[46 µM] | · | · | · | ·
CCn1c(/C=C/Nc2ccccc2)[n+](CC)c2ccc(Cl)cc21 | 10% | -6% | 1% | 13% | ·
CN(C)S(=O)(=O)c1cccc(NC(=O)c2ccc(N3CCOCC3)c([N+](=O)[O-])c2)c1 | ? | -17% | 18µM* | ? | -78%[10 µM]
CCOc1ccccc1N/C(=C(/C(Cl)=C(Cl)Cl)[N+](=O)[O-])n1cncn1 | 0% | -16% | 20µM* | 14% | -15%
SMILES | Lamin A splicing | HPGD block | ALDH1A1 inh | HttQ103 aggreg | HTT ATP protect
Cc1ccc(CNC(=O)C2CCC(CNS(=O)(=O)c3ccc(C)cc3)CC2)cc1 (stereo unspecified) | -1%[46 µM] | · | · | · | ·
CCC(C(=O)Nc1ccsc1C(=O)OC)c1ccccc1 (stereo unspecified) | · | · | 11µM* | -6%[9.22 µM] | -70%
CC(C)CC1CC(C)(c2csc(NNC(=O)c3ccccc3)n2)OC1=O (stereo unspecified) | -5%[46 µM] | · | -13% | -32% | -18%
Clc1ccc(NCn2cncn2)nc1 | -1% | ? | 19µM* | 12% | -2%
COc1ccc(OC)c(NC(=O)N(C)CCc2c(C)nn(C)c2C)c1 | 8%[46 µM] | · | · | · | ·
Cc1ccc2[nH]c(=O)c(CN(CC3CCCO3)S(=O)(=O)c3cccc4nsnc34)cc2c1 (stereo unspecified) | -14% | -8% | 20µM* | 11% | -17%
COc1ccc(OCC(=O)Nc2ccc(N3CCOCC3)cc2)c([N+](=O)[O-])c1 | · | · | 28µM* | -12% | -23%
Cc1[nH]nc(N=CC2=C(O)CC(C)(C)CC2=O)c1-c1ccc(Cl)cc1 | -11% | -19% | 14µM* | -5% | 3%[10 µM]
